“And” between values parts separate entries of the source, which are not always exact repeats. Equal entries are not always repeated. Records with an inconclusive call do not appear. Where a call stands in place of a potency, no number is given. Values without a mark were called inactive. The source made the active and inactive calls. The call rests on the fitted dose curve; in most records, active means well fitted cell-killing curve with a large enough effect in the repeat runs; inconclusive means weak or mixed curves, or effect the other way; inactive means no such curve, though single readings can be large or run the other way.
Potency means the concentration at half of the fitted maximal effect.

The test in a line: qHTS assay to identify small molecule agonists of the estrogen receptor alpha (ER-alpha) signaling pathway in the presence of an antagonist - cell viability counter screen (AID 1259386). Further: nearly all actives have a fitted effect of over 30% in size. Particulars: VM7Luc4E2 viability, CellTiter-Fluor fluorescence, 22 h; series mostly up to 92.4 µM; activity change, negative = cytotoxicity: at the top concentration. The source says: National Center for Advancing Translational Sciences [NCATS]
NIH Chemical Genomics Center [NCGC]
U.S. Environmental Protection Agency [EPA]
National Institutes of Environmental Health Sciences [NIEHS]
National Toxicology Program [NTP]
U.S. Food and Drug Administration [FDA]
Estrogen receptor (ER), a member of nuclear hormone receptor plays an important role in development, metabolic homeostasis and reproduction. Two subtypes of ER, ER-alpha and ER-beta, have similar expression patterns with some uniqueness in both types. Endocrine disrupting chemicals (EDCs) and their interactions with steroid hormone receptors like ER causes disruption of normal endocrine function. Therefore, it is important to understand the effect of environmental chemicals in ER signaling pathway. For identifying ER agonists, VM7Luc4E2 cell line has been used in the current assay.
VM7Luc4E2 cell line (provided by Denison MS, University of California) endogenously expresses full-length ER-alpha and is stably transfected with a plasmid containing four estrogen responsive elements (ERE) upstream of a luciferase reporter gene. This current screening for measuring luciferase reporter gene activity using VM7Luc4E2 cells against Tox21 10K library collection is a confirmation study on agonist mode screening in presence of ER-antagonist (ICI-182,780) at 10.0nM final concentration. The cytotoxicity of the compounds was tested in parallel by measuring the cell viability using CellTiter-Fluor assay system (Promega, Madison, WI) in the same wells.
Tox21 Assay Protocol Summary:
VM7Luc4E2 cells were cultured in phenol red free assay medium containing 10% charcoal stripped FBS for 5 days prior to the assay. The cells were dispensed at 4,000 cells in 4uL of assay medium per well into white wall/solid-bottom 1536-well plates (Corning Life Sciences, Corning, NY) using a Multidrop Combi (Thermo Fisher Scientific Inc., Waltham, MA) dispenser. After the assay plates were incubated at 37C and 5% CO2 for 24hr, 1uL of 10.0nM (final concentration) ICI-182,780 or assay buffer was added using two separate tips of Flying Reagent Dispenser (FRD, Aurora Discovery, San Diego, CA). Then 23nL of compounds dissolved in DMSO at 15 concentrations and positive controls or DMSO only was transferred to the assay plates by a Pintool station (Wako, San Diego, CA). The assay plates were incubated at 37C and 5% CO2 for 22hr. After 21hr incubation at 37C, 1uL/well CellTiter-Fluor reagent (Promega Corporation, Madison, WI) was added to each well using FRD and after 1hr incubation at 37C and 5% CO2, the fluorescence signal was measured on ViewLux plate reader (PerkinElmer, Shelton, CT).
`COC(=O)C(C)Oc1ccc(Oc2ncc(C(F)(F)F)cc2Cl)cc1` (stereo not given): the Potency result is “inactive”. Still for that read-out and setting: with `c1ccc2c(c1)ccc1cc3c(ccc4ccccc43)cc12` the entry was “inactive”. For `Nc1cc([N+](=O)[O-])ccc1C(=O)O`, the “activity change, negative = cytotoxicity” value is -10.9%. With `Oc1ccc(C(c2ccc(O)cc2)C(Cl)(Cl)Cl)cc1`, the Potency entry was “inactive”. Regarding `c1ccc2c(c1)ccc1ncccc12`, the Potency result was “inactive”. Still for that read-out and setting: the entry for `C=C1C[C@H]2[C@@H]3C=C(C)C4=CC(=O)CC[C@]4(C)[C@H]3CC[C@]2(C)[C@@]1(OC(C)=O)C(C)=O` is “inactive”; for `COc1cc([C@H]2Oc3cc([C@H]4Oc5cc(O)cc(O)c5C(=O)[C@@H]4O)ccc3O[C@@H]2CO)ccc1O` it is “inactive”. Still for that read-out and setting: with `c1ccc2ncccc2c1` the entry was “inactive”. `C=CCCCCCCCCCC`: the Potency entry is “inactive”. Consider `O=C1CCc2ccccc2O1`, for which the Potency entry is “inactive”. The same measure, in the same setting: with `CC[C@]12CCCN3CCc4c(n(c5ccccc45)[C@@](O)(C(=O)OC)C1)[C@@H]32` the entry was “inactive”. On the same count and under the same terms, with `CCC/C=C/C=O` the entry was “inactive”; with `O=C(O)COCCN1CCN(C(c2ccccc2)c2ccc(Cl)cc2)CC1` (stereo not given), “inactive”.

Regarding `Nc1ccc2c(c1)C(=O)c1ccccc1C2=O`, the “activity change, negative = cytotoxicity” value was -14.6%. For `Cc1ccc(/C(=C\CN2CCCC2)c2ccccn2)cc1`, the “activity change, negative = cytotoxicity” value was -8.67% [at 42.5 µM]. `COC(=O)c1ccc(C)cc1`: the Potency entry was “inactive”.

Regarding `COc1ccc(-c2coc3cc(O)cc(O)c3c2=O)cc1`, the “activity change, negative = cytotoxicity” value is -12.7%.

As for `CC1(C)C(C=C(Cl)Cl)C1C(=O)OCc1cccc(Oc2ccccc2)c1` (stereo not given), the Potency result was “inactive”.

Turning to `CCCCCC=O`, the “activity change, negative = cytotoxicity” value is 0.621%. Turning to `CC(=O)Nc1ccc2c(c1)Cc1cc(NC(C)=O)ccc1-2`, the Potency result is “inactive”. In the case of `OC[C@@H](O)[C@@H](O[C@@H]1O[C@H](CO)[C@H](O)[C@H](O)[C@H]1O)[C@H](O)[C@@H](O)CO`, the Potency result was “inactive”. Take `NCCN`: the Potency result is “inactive”.

With `C=C[C@@]1(C)CC(=O)[C@]2(O)[C@@]3(C)[C@@H](O)CCC(C)(C)[C@@H]3[C@H](O)[C@H](OC(C)=O)[C@@]2(C)O1`, the Potency entry is “inactive”.

Take `O=C(CCCN1CCC(O)(c2ccc(Cl)cc2)CC1)c1ccc(F)cc1`: the Potency result is “inactive”. In the case of `Cc1ccc(N)c([N+](=O)[O-])c1`, the “activity change, negative = cytotoxicity” value is -10.8%.

As for `O=C(O)CCCCCCCCCCCC(=O)O`, the Potency entry is “inactive”. On the same count and under the same terms, the figure for `O=C1OC2(c3ccccc31)c1cc(I)c(O)c(I)c1Oc1c2cc(I)c(O)c1I` is 13.3 µM (active) [middle of 4 runs]. With `NCCOCCO`, the Potency result was “inactive”.

For the molecule `C=C[Si](OCCOC)(OCCOC)OCCOC`, the Potency result was “inactive”. Same read-out and setting: the entry for `C1CN(SSN2CCOCC2)CCO1` is “inactive”; for `OC[C@H]1O[C@@H]2O[C@H]3[C@H](O)[C@@H](O)[C@@H](O[C@H]4[C@H](O)[C@@H](O)[C@@H](O[C@H]5[C@H](O)[C@@H](O)[C@@H](O[C@H]6[C@H](O)[C@@H](O)[C@@H](O[C@H]7[C@H](O)[C@@H](O)[C@@H](O[C@H]1[C@H](O)[C@H]2O)O[C@@H]7CO)O[C@@H]6CO)O[C@@H]5CO)O[C@@H]4CO)O[C@@H]3CO` it is “inactive”. The same measure, in the same setting: the entry for `Clc1ccc(Sc2cc(Cl)c(Cl)cc2Cl)cc1` is “inactive”; for `CC(C)(Oc1ccc(Cl)cc1)C(=O)O` it is “inactive”; for `CCCCCCOCCOCCO` it is “inactive”. For the molecule `Nc1ccc(N)c(Cl)c1`, the Potency is 61.1 µM (active). For `Nc1cc(Cl)c(N)c(Cl)c1`, the Potency result was “inactive”. Same read-out and setting: the entry for `CC(=O)[C@H]1CC[C@H]2[C@@H]3CC=C4C[C@@H](O)CC[C@]4(C)[C@H]3CC[C@]12C` is “inactive”. As to `CC1(C)NC(=O)N(c2ccc([N+](=O)[O-])c(C(F)(F)F)c2)C1=O`, the “activity change, negative = cytotoxicity” value was -9.96% [at 42.5 µM]. As to `Nc1ccc2c(O)cc(S(=O)(=O)O)cc2c1`, the Potency is 48.6 µM (active) and 21.7 µM (active). On the same count and under the same terms, with `CC(=O)[C@@]1(O)CC[C@H]2[C@@H]3C[C@H](C)C4=CC(=O)C=C[C@]4(C)[C@@]3(F)[C@@H](O)C[C@@]21C` the entry was “inactive”.
